Targets with a hit are over-represented here; the source holds about 8,800 in all. About 0.5% of all pairs of compound and target were hits.
Key:
Assay in all cases: log2 fold change, soluble protein after heating vs DMSO (PISA); higher = thermal stabilisation; K562 lysate, 10 uM; active = over 0.2 and 3.5 SD of the protein, either way, in both replicates (recomputed)
[1] = compound: C1=CC=C(C=C1)[C@H](COC2=CC3=C(C=C2)NC(=O)N3)NC(=O)C4=CC=CN(C4=O)CC5=CC(=C(C=C5)F)F
Procedure, shortened: (§1)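 K562 pellets were dounce-homogenised in PBS pH 7.4 with 1 mM MgCl2, and the crude extract at 1 mg/mL protein was treated with 10 μM compound for 30 min. Aliquots were heated for 3 min across 48°C-58°C, pooled, and brought to 0.5% NP-40 at 4°C; soluble protein was the supernatant after 21,000xg for 90 min. Soluble protein was quantified by TMTpro 16plex LC-MS/MS with channel sums equalised, and reported as log2 fold change in thermal stability against DMSO controls, with values from duplicates.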

[2] = compound: CC1=C(SC2=C1C(=N[C@H](C3=NN=C(N32)C)CC(=O)N)C4=CC=C(C=C4)Cl)C
Procedure, shortened: as §1

[3] = compound: CC1=C2C(=CC=C1)N=C(N(C2=O)C3=CC=CC=C3C)CN4C=NC5=C(N=CN=C54)N
Procedure, shortened: as §1

[4] = compound: Cc1sc2c(c1C)C(c1ccc(Cl)cc1)=N[C@@H](CC(=O)OC(C)(C)C)c1nnc(C)n1-2
Procedure, shortened: as §1

[5] = compound: c1ccc([C@@H]2C[C@H]2NC2CCNCC2)cc1
Procedure, shortened: as §1

Measured: log2 fold change

C18orf32 (UniProt Q8TCD1)
Sequence of UniProt Q8TCD1 (Q8TCD1 whole entry, looked up): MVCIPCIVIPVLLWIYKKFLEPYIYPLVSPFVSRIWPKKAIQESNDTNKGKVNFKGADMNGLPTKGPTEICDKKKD
inactive: [1] 0.039 | [2] 0.004 | [3] -0.245 | [4] -0.028 | [5] 0.076

CDCA8 (UniProt Q53HL2)
Sequence of UniProt Q53HL2 (Q53HL2 whole entry, looked up): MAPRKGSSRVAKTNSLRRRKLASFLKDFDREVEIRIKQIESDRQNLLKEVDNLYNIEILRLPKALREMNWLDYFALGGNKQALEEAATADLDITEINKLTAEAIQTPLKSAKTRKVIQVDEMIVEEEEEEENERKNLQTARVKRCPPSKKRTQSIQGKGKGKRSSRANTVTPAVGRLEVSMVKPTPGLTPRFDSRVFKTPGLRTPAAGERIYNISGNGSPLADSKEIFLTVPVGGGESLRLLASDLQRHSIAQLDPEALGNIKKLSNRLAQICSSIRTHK
inactive: [1] 0.038 | [2] 0.037 | [3] -0.213 | [4] -0.048 | [5] 0.104

C15orf41 (UniProt Q9Y2V0)
Sequence of UniProt Q9Y2V0 (Q9Y2V0 whole entry, looked up): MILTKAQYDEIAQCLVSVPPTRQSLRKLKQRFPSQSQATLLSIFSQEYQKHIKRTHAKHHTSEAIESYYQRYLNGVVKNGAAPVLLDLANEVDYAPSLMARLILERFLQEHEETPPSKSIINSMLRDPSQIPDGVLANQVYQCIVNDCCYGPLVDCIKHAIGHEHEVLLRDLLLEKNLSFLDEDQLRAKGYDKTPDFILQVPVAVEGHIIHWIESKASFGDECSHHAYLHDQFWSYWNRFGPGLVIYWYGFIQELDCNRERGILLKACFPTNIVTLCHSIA
inactive: [1] 0.111 | [2] -0.007 | [3] 0.029 | [4] 0.084 | [5] -0.008

CCDC85B (UniProt Q15834)
Sequence of UniProt Q15834 (Q15834 whole entry, looked up): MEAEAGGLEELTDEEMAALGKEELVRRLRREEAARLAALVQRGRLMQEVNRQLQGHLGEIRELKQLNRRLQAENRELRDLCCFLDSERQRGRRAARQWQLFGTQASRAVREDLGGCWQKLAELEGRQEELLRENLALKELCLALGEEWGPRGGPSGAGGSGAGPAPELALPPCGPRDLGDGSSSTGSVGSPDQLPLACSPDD
inactive: [1] -0.033 | [2] -0.132 | [3] 0.08 | [4] -0.04 | [5] -0.034

BRD4 (UniProt O60885)
active: [2] 0.868 | [4] 0.415
inactive: [1] 0.022 | [3] 0.003 | [5] -0.015

ATP6V1B1 (UniProt P15313)
Sequence of UniProt P15313 (P15313 whole entry, looked up): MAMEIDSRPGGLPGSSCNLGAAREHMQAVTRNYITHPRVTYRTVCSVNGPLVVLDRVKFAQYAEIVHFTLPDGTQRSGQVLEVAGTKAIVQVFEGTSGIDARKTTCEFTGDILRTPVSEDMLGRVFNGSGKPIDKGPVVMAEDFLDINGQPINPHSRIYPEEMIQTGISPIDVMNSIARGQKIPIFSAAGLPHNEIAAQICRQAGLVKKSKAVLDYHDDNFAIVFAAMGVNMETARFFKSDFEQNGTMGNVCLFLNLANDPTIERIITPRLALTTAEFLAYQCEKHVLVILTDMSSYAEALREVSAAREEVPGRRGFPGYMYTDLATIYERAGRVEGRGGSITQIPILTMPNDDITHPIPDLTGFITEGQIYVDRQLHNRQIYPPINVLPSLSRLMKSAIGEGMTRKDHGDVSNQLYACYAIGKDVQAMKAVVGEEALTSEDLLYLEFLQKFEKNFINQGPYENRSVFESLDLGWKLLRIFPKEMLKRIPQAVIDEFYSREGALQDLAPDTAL
inactive: [1] 0.023 | [2] 0.004 | [3] 0.004 | [4] -0.023 | [5] -0.157

CAMLG (UniProt P49069)
inactive: [1] 0.058 | [2] 0.003 | [3] 0.018 | [4] 0.05 | [5] 0.074

BCL2L12 (UniProt Q9HB09)
inactive: [1] 0.162 | [2] 0.119 | [3] 0.035 | [4] -0.011 | [5] -0.044

C2CD5 isoform 3 (UniProt Q86YS7)
Sequence of UniProt Q86YS7 (Q86YS7 whole entry, looked up): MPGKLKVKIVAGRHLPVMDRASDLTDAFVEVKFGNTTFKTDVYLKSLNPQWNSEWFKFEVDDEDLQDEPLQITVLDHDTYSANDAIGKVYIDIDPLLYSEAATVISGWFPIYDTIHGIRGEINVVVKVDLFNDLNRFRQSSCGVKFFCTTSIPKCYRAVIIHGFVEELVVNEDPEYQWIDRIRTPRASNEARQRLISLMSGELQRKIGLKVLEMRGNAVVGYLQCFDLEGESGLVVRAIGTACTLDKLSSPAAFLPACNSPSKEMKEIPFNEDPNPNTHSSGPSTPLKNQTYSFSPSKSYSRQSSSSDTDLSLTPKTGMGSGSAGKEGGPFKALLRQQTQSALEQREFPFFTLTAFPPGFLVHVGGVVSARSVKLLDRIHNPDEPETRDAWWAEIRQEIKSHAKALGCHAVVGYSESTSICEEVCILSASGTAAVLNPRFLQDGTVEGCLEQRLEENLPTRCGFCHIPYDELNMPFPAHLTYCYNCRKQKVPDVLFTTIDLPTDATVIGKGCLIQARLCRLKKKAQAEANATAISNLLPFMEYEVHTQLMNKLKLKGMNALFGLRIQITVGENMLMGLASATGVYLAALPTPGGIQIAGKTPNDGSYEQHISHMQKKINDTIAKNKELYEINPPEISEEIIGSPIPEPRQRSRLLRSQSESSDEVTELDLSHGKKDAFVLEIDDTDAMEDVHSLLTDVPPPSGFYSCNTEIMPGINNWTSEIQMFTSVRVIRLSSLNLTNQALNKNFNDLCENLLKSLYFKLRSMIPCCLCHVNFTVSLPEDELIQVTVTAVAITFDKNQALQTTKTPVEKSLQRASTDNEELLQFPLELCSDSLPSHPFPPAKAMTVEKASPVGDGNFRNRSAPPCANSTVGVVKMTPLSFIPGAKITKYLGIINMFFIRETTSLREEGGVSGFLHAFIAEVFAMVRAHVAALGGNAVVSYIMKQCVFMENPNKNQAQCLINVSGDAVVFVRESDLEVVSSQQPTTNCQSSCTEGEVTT
inactive: [1] 0.015 | [2] 0.059 | [3] 0.014 | [4] -0.009 | [5] -0.169

CAMK2G isoform 8 (UniProt Q13555)
Sequence of UniProt Q13555 (Q13555 whole entry, looked up): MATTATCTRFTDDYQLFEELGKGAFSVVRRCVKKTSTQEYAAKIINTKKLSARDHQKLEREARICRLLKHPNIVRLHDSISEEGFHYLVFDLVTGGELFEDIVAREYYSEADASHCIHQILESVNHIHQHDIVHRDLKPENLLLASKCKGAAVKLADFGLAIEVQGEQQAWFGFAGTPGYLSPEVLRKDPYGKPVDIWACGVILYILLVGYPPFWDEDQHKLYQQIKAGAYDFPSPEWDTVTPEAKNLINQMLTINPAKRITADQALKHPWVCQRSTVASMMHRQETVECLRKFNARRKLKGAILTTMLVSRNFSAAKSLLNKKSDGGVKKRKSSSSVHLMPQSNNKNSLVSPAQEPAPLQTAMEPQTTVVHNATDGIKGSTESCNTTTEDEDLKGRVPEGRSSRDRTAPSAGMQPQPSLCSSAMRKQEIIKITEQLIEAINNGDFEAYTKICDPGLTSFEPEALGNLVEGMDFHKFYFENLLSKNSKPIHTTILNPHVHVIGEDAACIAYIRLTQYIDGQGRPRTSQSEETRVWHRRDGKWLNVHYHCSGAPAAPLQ
inactive: [1] 0.048 | [2] -0.063 | [3] -0.053 | [4] -0.007 | [5] -0.037

ATG7 (UniProt O95352)
inactive: [1] 0.014 | [2] 0.003 | [3] 0.028 | [4] -0.014 | [5] 0.044

BORCS5 (UniProt Q969J3)
inactive: [1] -0.12 | [2] 0 | [3] -0.015 | [4] -0.005 | [5] -0.011

CDC42EP4 (UniProt Q9H3Q1)
Sequence of UniProt Q9H3Q1 (Q9H3Q1 whole entry, looked up): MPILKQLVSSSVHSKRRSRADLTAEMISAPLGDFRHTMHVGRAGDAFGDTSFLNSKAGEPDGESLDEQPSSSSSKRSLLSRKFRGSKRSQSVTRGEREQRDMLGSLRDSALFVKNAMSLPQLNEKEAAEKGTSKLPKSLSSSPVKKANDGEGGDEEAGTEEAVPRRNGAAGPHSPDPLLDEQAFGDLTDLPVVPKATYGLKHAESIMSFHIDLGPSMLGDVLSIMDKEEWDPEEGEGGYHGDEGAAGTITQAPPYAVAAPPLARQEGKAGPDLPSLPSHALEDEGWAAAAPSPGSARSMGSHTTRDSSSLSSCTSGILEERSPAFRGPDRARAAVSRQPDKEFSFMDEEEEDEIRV
inactive: [1] 0.113 | [2] -0.084 | [3] -0.098 | [4] 0.004 | [5] -0.036

CFDP1 (UniProt Q9UEE9)
Sequence of UniProt Q9UEE9 (Q9UEE9 whole entry, looked up): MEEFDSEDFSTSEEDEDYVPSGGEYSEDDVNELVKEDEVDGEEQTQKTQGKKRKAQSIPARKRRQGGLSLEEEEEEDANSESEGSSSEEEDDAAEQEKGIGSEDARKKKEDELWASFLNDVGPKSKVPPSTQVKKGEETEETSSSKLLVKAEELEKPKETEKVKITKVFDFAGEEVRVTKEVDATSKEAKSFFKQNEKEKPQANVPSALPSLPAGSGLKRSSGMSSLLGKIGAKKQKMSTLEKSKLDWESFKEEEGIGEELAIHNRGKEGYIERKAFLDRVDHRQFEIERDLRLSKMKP
inactive: [1] 0.051 | [2] -0.03 | [3] -0.017 | [4] -0.03 | [5] -0.124

ATP6V0A2 (UniProt Q9Y487)
Sequence of UniProt Q9Y487 (Q9Y487 whole entry, looked up): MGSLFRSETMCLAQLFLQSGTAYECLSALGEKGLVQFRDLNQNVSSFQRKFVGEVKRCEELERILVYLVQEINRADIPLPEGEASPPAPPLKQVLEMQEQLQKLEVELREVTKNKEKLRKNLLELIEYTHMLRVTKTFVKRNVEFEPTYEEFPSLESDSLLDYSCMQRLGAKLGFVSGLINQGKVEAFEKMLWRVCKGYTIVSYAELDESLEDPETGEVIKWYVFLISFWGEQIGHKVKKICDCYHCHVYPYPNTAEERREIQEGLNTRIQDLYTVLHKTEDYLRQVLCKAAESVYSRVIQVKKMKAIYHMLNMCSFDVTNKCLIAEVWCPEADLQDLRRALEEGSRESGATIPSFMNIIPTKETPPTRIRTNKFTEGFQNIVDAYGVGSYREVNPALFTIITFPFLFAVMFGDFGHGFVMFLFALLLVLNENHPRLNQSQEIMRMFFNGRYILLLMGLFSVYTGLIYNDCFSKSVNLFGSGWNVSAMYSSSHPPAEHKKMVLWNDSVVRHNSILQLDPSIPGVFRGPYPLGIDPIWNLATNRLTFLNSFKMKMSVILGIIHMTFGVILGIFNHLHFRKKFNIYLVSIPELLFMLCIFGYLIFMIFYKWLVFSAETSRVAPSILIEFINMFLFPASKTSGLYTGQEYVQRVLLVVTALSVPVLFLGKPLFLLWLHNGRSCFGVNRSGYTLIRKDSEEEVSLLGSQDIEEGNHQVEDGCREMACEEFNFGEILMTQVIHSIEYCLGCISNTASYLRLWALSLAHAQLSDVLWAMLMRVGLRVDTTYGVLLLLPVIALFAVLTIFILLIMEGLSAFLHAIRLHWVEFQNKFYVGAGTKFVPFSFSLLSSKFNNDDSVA
inactive: [1] -0.011 | [2] -0.017 | [3] 0.026 | [4] -0.015 | [5] -0.114

CBR1 (UniProt P16152)
inactive: [1] 0.03 | [2] -0.004 | [3] 0.013 | [4] -0.021 | [5] -0.056

CELF1 isoform 4 (UniProt Q92879)
inactive: [1] 0.04 | [2] -0.005 | [3] 0.07 | [4] 0.044 | [5] 0.144

CHCHD1 (UniProt Q96BP2)
inactive: [1] -0.026 | [2] 0.024 | [3] -0.04 | [4] -0.091
active: [5] 0.627

BRD2 isoform 2 (UniProt P25440)
inactive: [1] 0.024 | [3] 0.081 | [5] 0.071
active: [2] 1.06 | [4] 0.644

ATXN2 (UniProt F8WB05)
inactive: [1] -0.17 | [2] 0.212 | [3] 0.146 | [4] 0.004 | [5] 0.022

CCNB1 (UniProt P14635)
inactive: [1] -0.019 | [2] 0.063 | [3] 0.038 | [4] -0.032 | [5] 0.036

BNIP1 (UniProt Q12981)
Sequence of UniProt Q12981 (Q12981 whole entry, looked up): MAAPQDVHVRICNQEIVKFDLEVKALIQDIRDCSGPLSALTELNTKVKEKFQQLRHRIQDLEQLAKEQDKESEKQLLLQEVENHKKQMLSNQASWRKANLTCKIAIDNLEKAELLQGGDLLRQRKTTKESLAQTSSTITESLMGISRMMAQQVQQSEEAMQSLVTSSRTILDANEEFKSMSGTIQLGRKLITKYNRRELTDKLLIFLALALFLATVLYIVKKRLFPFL
inactive: [1] 0.021 | [2] -0.051 | [3] 0.001 | [4] 0.018 | [5] 0.149

BTAF1 (UniProt O14981)
inactive: [1] 0.013 | [2] 0 | [3] -0.005 | [4] 0.04 | [5] -0.02

CCDC32 isoform 2 (UniProt Q9BV29)
Sequence of UniProt Q9BV29 (Q9BV29 whole entry, looked up): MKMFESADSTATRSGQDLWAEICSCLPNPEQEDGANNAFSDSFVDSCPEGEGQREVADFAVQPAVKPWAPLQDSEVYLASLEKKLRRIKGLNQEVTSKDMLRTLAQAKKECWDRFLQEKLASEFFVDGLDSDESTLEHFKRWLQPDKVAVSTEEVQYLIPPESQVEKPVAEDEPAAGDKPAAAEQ
inactive: [1] -0.132 | [2] -0.103 | [3] -0.058 | [4] 0.015 | [5] -0.109
